# The supplement of paper PMC11417369
# ± gives the standard deviation of the averaged measurements. Over roughly 25,000 sequences, “ln(normalized median fluorescence intensity)” has its median near 8.9; the highest 2% begin near 10. The list comes from a sample in which the highest values are over-represented; it also holds similar and randomly drawn sequences.
# System: PfAP2-LT AP2 domain (GST-tagged)
# Test: gcPBM binding intensity (ln(normalized median fluorescence intensity)); higher = stronger DNA binding
# Outline: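 For binding intensity, the highest Masliner-normalised natural-log median intensity across replicate spots of either probe orientation was taken. Protein bound to the array was stained with Alexa488 anti-GST antibody and scanned at 488 nm. The protein, GST-tagged P. falciparum DNA-binding domains from E. coli at about 25 μg on average, had been applied for 1 h to an Agilent 4 × 180k array of primer-extended double-stranded 36-bp intergenic genomic probes and negative controls.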
row,Sequence,gcPBM binding intensity (ln)
1,ATATTGGAATAAATTTGTACATATATATATTATTCA [XGTACX_site916],8.7 ± 0.44
2,TTTATTTTATCATTTGCACACGCACGCCCACATAAA [CACACA_site353],9.39 ± 0.42
3,AAAAAGAAAAAAAAATGTACATAAAGTCTAATGATA [XGTACX_site4781],8.78 ± 0.49
4,AAAAAACACGGACACACACACATATACATACATACA [CACACA_site5470],9.98 ± 0.41
5,AAAAAAAAAAAAAAAAAAAAAAAAACAATGAATTTA [GTGCAC_negctrl_site698],8.82 ± 0.19
6,TGTACCTACAAAATATGATATATTTTTATAAATTGT [XGTACX_negctrl_site498],8.51 ± 0.47
7,AAAACACCCAAACACACACACACATATATATATATA [CACACA_site9119],10.2 ± 0.35
8,CGAAATCATATGTACACACACATATATATATATATA [CACACA_site2151],10.1 ± 0.18
9,GTAAAAAAATAGCACACACACAAAAACACGCACAAA [CACACA_site6723],10.1 ± 0.23
10,TATAATATTCTATATGCATGTACACCATTCTTTATT [TGCATGCA_site688],9.15 ± 0.45
11,TATGTGCCAAAACACACACACATATATATATATATA [CACACA_site469],10.2 ± 0.2
12,ATATAAGTATAATTATGTACTTATACTTATATAAAT [XGTACX_site5585],8.62 ± 0.41
13,GATGAAAATAGAAATACACACTAAAAAATAAAATTA [CACACA_site4764],8.85 ± 0.52
14,ATAAGAAGAAGAAAAACACACATATGTAGATATATA [CACACA_site7469],9.01 ± 0.42
15,ATAATTTGTGGACACACACACACACCGACATATATA [CACACA_site8718],9.97 ± 0.33
16,AATTAGCTCAAAGGTTGTACAAATATATTTTAATGG [XGTACX_site2352],8.66 ± 0.48
17,GTGTATTTATGTTATACACACAAAAATATTTTGTAT [CACACA_site4305],9.01 ± 0.33
18,TAATGGAATAAAAATTGTACATATTTTTTTTTTTTT [XGTACX_site7669],8.45 ± 0.36
19,TATATATACATATACACACACACACCCATATATATA [CACACA_site2246],10 ± 0.11
20,TTATATTAAACAAACACACACATATAAATATAAATA [CACACA_site7174],9.23 ± 0.3
21,AGTATACGCAGACACACACACACATATATATATATA [CACACA_site1735],10.22 ± 0.042
22,TATACTCATATATAAACACACAAAAAAAAAAAAAAA [CACACA_site5165],8.72 ± 0.45

row,Sequence,gcPBM binding intensity (ln)
1,TATATATATATATATGCATGTACATATATTTGTTAT [TGCATGCA_site379],9.99 ± 0.4
2,ATATTTTCCCTTTATAGGAGCACAAAAATTAAATGT [CACACA_negctrl_site1114],8.46 ± 0.35
3,AACAAACACAGACACACACACACACTAATATGATTA [CACACA_site8770],10.2 ± 0.45
4,AACATAATAAAAAAACGTACATAATTTTATATACAT [XGTACX_site6602],8.87 ± 0.41
5,TAAAAGTTAATATAAACACACAAAAATTAATAAATA [CACACA_site6316],8.73 ± 0.45
6,ATAAATTAACATTAAAGTACATTTTAATAAATATTA [XGTACX_site3647],8.31 ± 0.52
7,TAAAATTTATAAACTACACACATATATATAGTAATA [CACACA_site3728],8.8 ± 0.42
8,GAGCACCAAAATATATGTACATATGATAAATGTGAA [XGTACX_site1130],8.96 ± 0.51
9,TATTGCCCTGGACACACACACATATATATATATATA [CACACA_site5389],10.2 ± 0.064
10,AAGAGTTTGAAGTTTGCACACTACGTTAAAAATAAA [CACACA_site3939],8.72 ± 0.59
11,AACATATATAAATACACACACATATATATATGAAAT [CACACA_site4312],9.51 ± 0.26
12,TCTCATAGGAAACACACACACACACCCACATATATA [CACACA_site1738],10.1 ± 0.11
13,CAATCAAATAGACACACACACACCTAAACATAAAAG [CACACA_site7322],10.2 ± 0.4
14,GATATGTACTAATACACACACATATATATATATATA [CACACA_site1022],10.2 ± 0.23
15,TGTCTTATTTATATTACACACTATATGAAAAAATAT [CACACA_site6807],8.6 ± 0.38
16,TATACACATAGACACACACACATACACGCACATACA [CACACA_site6908],9.99 ± 0.17
17,AAAAAAAAAAAAAACACACACATATCTATAATATAT [CACACA_site7481],9.35 ± 0.44
18,CAAGCACAGAAACACACACACACACCGACACAGACA [CACACA_site4359],10.1 ± 0.15
19,AAGACTGCACTTTAAGCACACAAATATATTTTTTTT [CACACA_site8337],8.86 ± 0.38
20,AAAATACATGGACACACACACACACCGATATATATA [CACACA_site5885],10.4 ± 0.21
21,CTCCACAAACAAATCGCACACCCAACCCAACATATA [CACACA_site2650],9.68 ± 0.34
22,ACACATAAATGTATATATATATAAATATATGTATGT [CACACA_negctrl_site1532],9.12 ± 0.33
